Test results reported in PubChem BioAssay.
Active and inactive are the calls of the source.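 Rule for the calls: active = normalized viability below 100% at a tested concentration; inactive = the rest.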

assay: drug combination growth inhibition, ovarian cancer – cell-based, oncology-focused library, rucaparib conditional, profiling panel (AID 1508598); details: patient-derived ovarian cancer cells, CellTiter-Glo viability, 144 h; at 0.0781 µM; OCI-C5x cells; without rucaparib; stronger effect = lower value

| Compound | viability |
| --- | --- |
| CNC(=O)c1ccc(N2C(=S)N(c3ccc(C#N)c(C(F)(F)F)c3)C(=O)C2(C)C)cc1F | 102% (inactive) |
| Cn1cncc1[C@@](N)(c1ccc(Cl)cc1)c1ccc2c(c1)c(-c1cccc(Cl)c1)cc(=O)n2C | 121% (inactive) |
| O=C(O)c1ccc2c(c1)nc(Nc1cccc(Cl)c1)c1ccncc12 | 116% (inactive) |
| CC(C)C[C@H](NC(=O)CNC(=O)c1cc(Cl)ccc1Cl)B(O)O | 103% (inactive) |
| CC1(C)CCC(c2ccc(Cl)cc2)=C(CN2CCN(c3ccc(C(=O)NS(=O)(=O)c4ccc(N[C@H](CCN5CCOCC5)CSc5ccccc5)c(S(=O)(=O)C(F)(F)F)c4)cc3)CC2)C1 | 15.9% (active) |
| C#Cc1cccc(Nc2ncnc3cc(OCCOC)c(OCCO)cc23)c1 | 129% (inactive) |
| CC(C)CC(=O)Nc1n[nH]c2c1CN(C(=O)C1CCN(C)CC1)C2(C)C | 134% (inactive) |
| C=CCn1c(=O)c2cnc(Nc3ccc(N4CCN(C)CC4)cc3)nc2n1-c1cccc(C(C)(C)O)n1 | 96.7% (active) |
| O=C(O)[C@H](Cc1c[nH]c2ccccc12)N1C(=O)c2ccccc2C1=O | 117% (inactive) |
| O=C(NC1CCNCC1)c1[nH]ncc1NC(=O)c1c(Cl)cccc1Cl | 118% (inactive) |
| CC(C)C[C@H](NC(=O)CNC(=O)c1cc(Cl)ccc1Cl)B1OC(=O)CC(CC(=O)O)(C(=O)O)O1 (some centres not stated) | 118% (inactive) |

same assay, conditions: patient-derived ovarian cancer cells, CellTiter-Glo viability, 144 h; at 0.0781 µM; OCI-P5x cells; with rucaparib 20 µM; stronger effect = lower value; 100% = cells with rucaparib alone

| Compound | viability |
| --- | --- |
| CNC(=O)c1ccc(N2C(=S)N(c3ccc(C#N)c(C(F)(F)F)c3)C(=O)C2(C)C)cc1F | 94.7% (active) |
| Cn1cncc1[C@@](N)(c1ccc(Cl)cc1)c1ccc2c(c1)c(-c1cccc(Cl)c1)cc(=O)n2C | 92.4% (active) |
| O=C(O)c1ccc2c(c1)nc(Nc1cccc(Cl)c1)c1ccncc12 | 98.9% (active) |
| CC(C)C[C@H](NC(=O)CNC(=O)c1cc(Cl)ccc1Cl)B(O)O | 101% (inactive) |
| CC1(C)CCC(c2ccc(Cl)cc2)=C(CN2CCN(c3ccc(C(=O)NS(=O)(=O)c4ccc(N[C@H](CCN5CCOCC5)CSc5ccccc5)c(S(=O)(=O)C(F)(F)F)c4)cc3)CC2)C1 | 110% (inactive) |
| C#Cc1cccc(Nc2ncnc3cc(OCCOC)c(OCCO)cc23)c1 | 96.3% (active) |
| CC(C)CC(=O)Nc1n[nH]c2c1CN(C(=O)C1CCN(C)CC1)C2(C)C | 107% (inactive) |
| C=CCn1c(=O)c2cnc(Nc3ccc(N4CCN(C)CC4)cc3)nc2n1-c1cccc(C(C)(C)O)n1 | 82.5% (active) |
| O=C(O)[C@H](Cc1c[nH]c2ccccc12)N1C(=O)c2ccccc2C1=O | 87.1% (active) |
| O=C(NC1CCNCC1)c1[nH]ncc1NC(=O)c1c(Cl)cccc1Cl | 93.7% (active) |
| CC(C)C[C@H](NC(=O)CNC(=O)c1cc(Cl)ccc1Cl)B1OC(=O)CC(CC(=O)O)(C(=O)O)O1 (some centres not stated) | 103% (inactive) |
